# Hits are enriched below; roughly 7.9% of the tested compounds scored in any of these assays.
# FMDV inh: antivirals against foot and mouth disease virus; 410,000 compounds, 1.2% hits; FMDV antiviral cell-based qHTS; Potency, µM (titrated, usually from 57.9 µM), inactives show at the top dose activity change, negative = inhibition, actives largely listed as inhibitors; calls by dose curve; tested in HEK293T cells; also: read-out not given here; potency is read from the fitted curve at half-maximal effect; nearly all actives have a fitted effect of over 45% in size
# Marburg entry inh: blocks Marburg virus binding to or entry into cells | Marburg virus pseudotyped entry inhibition, cell reporter | Potency, µM (titrated, usually from 37.8 µM), without a hit: top-dose activity change, negative = inhibition, hits mostly inhibitors | 300,000 compounds, 1.8% hits | AID 540276; calls by dose curve; tested in HEK293 cells; also: potency is read from the fitted curve at half-maximal effect
# HCMV antiviral: human cytomegalovirus inhibition | HFF cells, HCMV-luciferase reporter, 72 h; active compounds read low | activity change, negative = inhibition, % at 57.5 µM | 410,000 compounds, 4.5% hits; in the data active = activity change below about -60%; inconclusive = no clear call, values can overlap the other calls; inactive = above about -39%
#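 After 16 h attachment at 37C, HFF cells received test compound and HCMV-luciferase (1 PFU/cell); reporter luminescence read 72 h later, data normalized against buffer-only and known inhibitor Salinomycin.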
# HCV inh: inhibitors of hepatitis C virus infection; Potency, µM (doses to about 41.8 µM), for the others: at the highest dose activity change, negative = inhibition, usual class: inhibitors; Huh7.5.1 HCVcc-Cre infection, luciferase reporter, 44 h; AID 651820; 340,000 compounds, 3.4% hits; active = well fitted inhibition curve with a large enough effect; inconclusive = small, poorly fitted or top-dose-only effect, or another doubt; inactive = no such curve, though single readings can be large or run the other way; also: potency is read from the fitted curve at half-maximal effect
#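 Reporter virus HCVcc-Cre (~0.5 moi) infects cells exposed to compound; seeding density 1,000 cells/well with 4 h settling beforehand. Luminescence, 15 sec read, taken 44 h post-infection following a 15 min RT substrate incubation.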
# LASV entry inh: blocks Lassa virus binding to or entry into cells; Potency, µM (doses to about 37.9 µM), without a hit: top-dose activity change, negative = inhibition, most hits filed as inhibitors; Lassa virus pseudotype entry inhibition, cell reporter; 300,000 compounds, 1.2% hits; calls by dose curve; tested in HEK293 cells; also: potency is read from the fitted curve at half-maximal effect; nearly all actives have a fitted effect of over 50% in size
# Starred values were filed as active, the others as inactive; ? = inconclusive; . = no result shown; [ ] = dose if it differs, or a comment. % is scaled to controls: 0 for no effect and ±100 for the full control effect.
SMILES,FMDV inh,Marburg entry inh,HCMV antiviral,HCV inh,LASV entry inh
Cn1c(SCC(=O)N2CCN(c3ccccc3)CC2)nnc1-c1ccccc1,?,-28.1%,-30.9,?,-1.1%
c1ccc(Oc2cccc(OCCCCN3CCCC3)c2)cc1,-21.5%,20.6µM*,?,10µM*,-18.3%
COc1ccc(-c2c(C(=O)c3ccccc3)[nH]c(N)c2C(=O)c2ccc(Br)cc2)cc1OC,-26.2%,.,3.2,.,.
CCc1ccc(NC(=O)C(C)OC(=O)c2ccc(NS(=O)(=O)c3ccc(C)c([N+](=O)[O-])c3)cc2)cc1 (stereo unspecified),-16.9%,?,61.6,11.2µM*,?
COCc1nn2cc(-c3ccc(C)cc3)nc2s1,-43.1%,?,-6.4,.,-0.9%[46.1 µM]
O=P(c1ccccc1)(c1ccccc1)c1cc(Br)cc(Br)c1OCCO,-20.3%,12.6µM*,.,-20.7%,-4.1%[46.1 µM]
COc1ccc(Nc2nc(N)nc(CN3CCc4ccccc4C3)n2)cc1,-25.1%,.,-36.3,-8.2%,.
Nc1nc2c(s1)CCc1ccccc1-2,19.4%,.,-16.0,4.5%,.
Cc1onc(-c2c(Cl)cccc2Cl)c1C(=O)Nn1cnnc1,-11.5%,18.7%,0.5,5.1%,2.2%
Oc1c(C(Nc2ccccn2)c2ccccn2)ccc2cccnc12 (stereo unspecified),-20.4%,?,-85.4*,?,?
Cc1ccc(C)c(N2CCN(C(=O)c3ccc(-c4nc(COc5ccccc5)c(C)o4)cc3)CC2)c1,0.0%,.,4.5,.,-15.9%[46.1 µM]
COc1cc(S(=O)(=O)NCC2(N3CCCCC3)CCCCC2)ccc1NC(C)=O,-11.5%,?,-97.9*,25.8%,-0.6%
Cc1c(S(=O)(=O)Nc2ccc3c(c2)OCCO3)c(=O)n(C)c(=O)n1C,0.0%,.,9.3,15.2%,.
Cc1ccc(NCC(=O)Nc2cccc(S(=O)(=O)N(C)C)c2)cc1S(=O)(=O)N1CCCCCC1,?,?,-81.2*,10µM*,?
O=C(O)CCCCCN1C(=O)/C(=C\c2ccncc2)SC1=S,-12.1%,3.8%,-98.7*,14.0%,-8.0%
CCC1=Nc2cc(C(=O)NCc3ccco3)ccc2Sc2ccccc21,6.8%,-13.3%,-2.5,?,?
Cc1ccc(NC(=O)Cn2c(=O)n(CCC(=O)N3CCc4ccccc4C3)c(=O)c3ccccc32)cc1,3.5%,-18.1%[46.1 µM],10.7,.,-0.2%[46.1 µM]
CCc1ccccc1N(CC)C(=O)CCc1nc(-c2ccc(C)cc2)no1,-9.1%,?,-29.9,?,10µM*
CC(/C=C/c1ccccc1)=N\NC(=O)c1cc(C)[nH]n1,11.8%,27.7%,?,14.1µM*,0.6%
Cc1ccc(NC(=O)CNc2cccc(S(=O)(=O)N3CCCC3)c2)cc1F,-5.4%,?,-18.2,?,-10.6%
COc1ccnc(Oc2cccc(C(F)(F)F)c2)c1C(=O)N/C=N/OCc1ccccc1F,?,?,-11.1,11.2µM*,?
COc1ccc(NC(=O)c2ccco2)cc1NC(=O)c1cc(OC)c(OC)c(OC)c1,-25.4%,-19.0%[46.1 µM],15.4,.,-21.4%[46.1 µM]
CCC(CC)C(=O)Nc1ccc(Sc2ccc([N+](=O)[O-])cc2)cc1,?,-14.4%,-96.3*,?,10.0%
CCSc1nc2c(c(=O)[nH]c(=O)n2C)n1CC(O)COc1ccccc1C (stereo unspecified),20µM*,?,43.7,?,-4.3%
Cc1ccn2cc(-c3cc4ccccc4oc3=O)nc2c1,-41.7%,?,-39.0,-25.4%,1.58µM*
SMILES,FMDV inh,Marburg entry inh,HCMV antiviral,HCV inh,LASV entry inh
Cc1ccc(CNC(=O)C2CCCCN2S(=O)(=O)c2ccc(F)cc2)cc1 (stereo unspecified),-4.7%,.,-3.8,.,-22.4%[46.1 µM]
O=C(c1ccc(Nc2nc3ccccc3n3nnnc23)cc1)N1CCN(c2ccc(F)cc2)CC1,-7.6%,28.7%[46.1 µM],-10.6,.,-11.2%[46.1 µM]
CN(C)CCCNc1c2ccccc2nc2ccccc12,-29.5%,5.62µM*,-101.9*,7.94µM*,?
Cc1ccc(C(=O)NCC#N)cc1,-0.7%,?,-4.0,16.7%,-13.6%
COc1cc(NC(=O)c2cc(Cl)ccc2Cl)ccc1NC(=O)c1cc2ccccc2o1,0.0%,.,?,.,-11.3%[46.1 µM]
CCOC(=O)CCN1C(=O)[C@H]2[C@H]3[C@H](O)[C@H](O)C/C(=N/NC(=O)OCc4ccc(OC)cc4)[C@H]3CC[C@@H]2C1=O,.,22.5%[14.2 µM],.,.,.
CCC(=O)N1CCCc2cc(S(=O)(=O)Nc3ccc(C)c(C)c3)ccc21,0.5%,-1.0%[46.1 µM],-17.2,.,?
Cc1cc(C(=O)NC2CCCc3c2cnn3-c2cccc(C)c2C)n(C)n1 (stereo unspecified),?,.,-39.8,0.316µM*,.
Cc1nc(-c2c(C(F)(F)F)noc2-c2ccc(O)cc2O)cs1,?,-0.3%,-90.1*,?,2.0%
Cn1c(=O)c(=O)n(C)c2cc(S(=O)(=O)Nc3ccc4c(c3)OCCO4)ccc21,39.8µM*,8.9%,-76.2*,13.1%,-0.8%
CCN1CCN(C(c2cccc(OC)c2OC)c2nnnn2Cc2ccco2)CC1 (stereo unspecified),-8.1%,0.4%[46.1 µM],-82.6*,-8.9%,3.0%
Cc1cc(Cn2nc(-c3ccccc3)cc2C(=O)NCc2cccc(Br)c2)on1,4.5%,.,40.9,5.62µM*,.
BrC(=C\c1ccccc1)/C=N/Nc1nc(N2CCOCC2)nc(N2CCOCC2)n1,-25.7%,7.94µM*,32.3,?,-17.1%
COc1ccc(-c2nc3cc(C)ccc3cc2CN(C(=O)c2cc(C)nn2C)C2CC2)cc1OC,-4.0%,.,.,.,.
COC(=O)[C@@H]1[C@@H](CO)[C@@H]2Cn3c(ccc(Br)c3=O)[C@@H]2N1C,.,.,0.4,.,.
CC1=Nc2cc(C(=O)NC3CCCC3)ccc2Sc2ccc(Cl)cc21,-25.4%,.,-72.0*,.,?
CCOC(=O)N1CCN(C(=O)c2cccc(N3C(=O)NC4CC3(C)Oc3ccc(Cl)cc34)c2)CC1 (stereo unspecified),?,-11.3%[46.1 µM],-71.3*,-14.3%,-16.4%[46.1 µM]
Cc1ccc(C#N)c(SCc2ccccc2F)n1,7.8%,0.1%[46.1 µM],?,3.8%,18.2%
COc1ccc(Cn2ccc3nc(C)c(C(=O)N4CCN(c5ccccc5OC)CC4)cc3c2=O)cc1,?,.,-6.9,.,-28.1%[46.1 µM]
COc1ccc2[nH]c(=O)c(CN(Cc3ccccc3)Cc3nnnn3CC3CCCO3)cc2c1 (stereo unspecified),.,-2.2%,-11.7,-1.0%,-3.8%
Brc1cc(-c2ccccc2)nc(-c2ccccc2)n1,-4.7%,19.6%[46.1 µM],24.6,11.2µM*,-17.4%
COc1ccc(Cl)cc1NC(=O)C(C)N1Cc2ccccc2C1=O (stereo unspecified),-12.2%,.,-4.4,.,4.2%[46.1 µM]
CN1CCN(CC(=O)N2CCn3c4c(c5cc(C6CCCCC6)ccc53)CCCC42)CC1 (stereo unspecified),?,?,.,7.94µM*,?
COCCCOc1ccnc(CS(=O)c2nc3ccccc3[nH]2)c1C (stereo unspecified),9.9%,.,-65.1*,?,.
Cc1ccc(NC(=O)C(OC(=O)c2cc(C)oc2C)c2ccccc2)cc1 (stereo unspecified),15.6%,?,-60.7*,-6.1%,-5.7%
COc1cc(CNc2cccc(C(=O)O)c2)cc(Br)c1OCC(=O)NC(C)(C)C,-21.1%,?,79.1,4.0%,?
Cc1ccc2[nH]c(-c3ccc(Cl)cc3)c(C#N)c2c1,.,.,33.6,.,.
CCC1CN(CC(=O)NCc2ccc3c(c2)OCO3)Cc2ccc(Cl)cc2O1 (stereo unspecified),-5.1%,.,.,.,.

# Screening data from PubChem.
